The values that follow come from PubChem BioAssay AID651958 (The Scripps Research Institute Molecular Screening Center, 2012).

The structures appear in SMILES notation. Screen size: about 370,000 compounds; about 2,000 (0.54%) were called active. The sample as a whole holds a higher share of actives than the screen did. A number with no mark means an inactive call. No stated cut-off is given here; in the data, active means inhibition above about 30%; inactive means the rest.

For the experiment, the system named is Crimean-Congo hemorrhagic fever virus L polyprotein viral ovarian tumor (vOTU) protease domain. As to the kind of experiment: CCHFV vOTU protease inhibitors, primary screen, biochemical, Pep-AMC substrate, fluorescence (AID 651958). Further: 0% = vehicle wells with enzyme and 100% = no enzyme wells. Conditions: at 11.5 µM, stronger effect = higher value.
`CCOC(=O)c1ccc(NC(=O)C2CC(=O)Nc3nc4ccccc4n32)cc1` (centres undefined): the inhibition was 19.2%. On to `Cc1ccc(S(=O)(=O)N2CCN(C(=O)Cn3c(=O)cnc4ccccc43)CC2)c(C)c1`, for which the inhibition was 14.9%. With `O=C(NCc1ccc(F)cc1)c1cc(C2CCCCN2C(=O)c2ccccn2)on1` (centres undefined), the inhibition was 11.8%. With `O=C(COC(=O)Cc1c[nH]c2ccccc12)NCCc1ccccc1`, the inhibition is -6.33%. Take `O=C(NC1CCN(C(=S)NCc2ccco2)CC1)c1ccc(F)cc1`: the inhibition was 13.2%.

Turning to `CCN(CC(=O)NCc1cccs1)c1nnnn1-c1ccccc1`, the inhibition was -6.07%. For `FC(F)(F)c1cc(C(F)(F)F)c2ccc(N3CCN(c4ccccc4)CC3)nc2n1`, the inhibition was -0.35%.

In the case of `COCc1[nH][nH]c(=O)c1C=Nc1ccc(F)cc1F`, the inhibition is 4.69%. As for `CCc1ccc(/C=N/NC(=O)c2ccc(OC3CCCC3)cc2)s1`, the inhibition is 12.3%.

Take `CCCC(=O)NC(=S)Nc1ccc(CN2CCOCC2)cc1`: the inhibition was 9.86%. In the case of `O=C(COC(=O)/C=C/c1ccc(S(=O)(=O)N2CCCCCC2)cc1)NCc1ccccc1Cl`, the inhibition is -8.91%. The result for `O=C(COc1coc(CN2CCN(c3ccccc3)CC2)cc1=O)N1CCc2ccccc21` reads -8.86%; that for `CN1CCc2c(sc3c2c(NCc2ccco2)nc2nnnn23)C1`, -25.3%; that for `O=S(=O)(Nc1ccc(O)c2ccccc12)c1ccc(OC(F)(F)F)cc1`, 72.5% (active). With `CCOC(=O)N/N=C1\CC(C)S(=O)(=O)c2ccc(Cl)cc21` (centres undefined), the inhibition is -1.67%. In the case of `CCOc1ccc(-c2cn(S(=O)(=O)c3cccc4nsnc34)nc2N)cc1`, the inhibition is 7.56%. As to `CCOC(=O)c1ccc(NC(=O)c2nc[nH]c2C(=O)N[C@@H](CCCCNC(=O)OC(C)(C)C)C(=O)OC(C)(C)C)cc1`, the inhibition is 29.6% (active).

Consider `CC(C)(C)OC(=O)NCCCCCNC(=O)c1[nH]cnc1C(=O)Nc1nccs1`, for which the inhibition was 0.59%.

For the compound `O=C(CNCc1ccco1)Nc1cc(S(=O)(=O)N2CCOCC2)ccc1N1CCCC1`, the inhibition was -3.18%. For the compound `C=CCSC1=C(C#N)C(c2cc(Br)c(O)c(OC)c2)CC(=O)N1` (centres undefined), the inhibition is -4.94%. Take `CN1CCN(C(=O)C2=C[C@H](c3ccc4c(c3)OCO4)C[C@H](OCc3ccc(CO)cc3)O2)CC1`: the inhibition was -2.44%.

In the case of `CC(=O)c1c(N)n(C)c(=O)n(C)c1=O`, the inhibition is 5.25%. For `CC(C)c1c(CN(C)C(C)Cc2ccccc2)n(C)n(-c2ccccc2)c1=O` (centres undefined), the inhibition was 3.82%.

`CCN(CC(=O)Nc1ccccc1C(F)(F)F)C(=O)CSCc1c(C)noc1C`: the inhibition is -9.14%. `CCCn1c(=O)c2ccccc2n2c(SCC(=O)/C(C#N)=C(\C)N)nnc12`: the inhibition is -9.66%. Consider `CCOc1cc(NC(=O)CCl)c(OCC)cc1NC(C)=O`, for which the inhibition is 11.3%. Turning to `CCCCCCCNc1nc(Cl)nc(NCCO)n1`, the inhibition was 12.8%. The figure for `Cc1nn(CCCC(=O)NCc2ccccc2Cl)c(=O)c2nccn12` is 3.6%; for `Cc1cc(C)cc(NC(=S)NCCCN2CCOCC2)c1` it is 0.01%; for `CC(C)Oc1ccc(CN2CCC2(C)C(=O)NCc2ccc(C(F)(F)F)cc2)cc1` (centres undefined) it is 35.6% (active). The result for `O=C(Oc1ccccc1C(=S)N1CCCCC1)c1cc([N+](=O)[O-])cc([N+](=O)[O-])c1` reads -1.38%; that for `COc1cc(Cl)c(C)cc1NC(=O)[C@@H]1CCCN1C(=O)c1cccs1`, -1.68%. Take `COc1cccc(NC(=O)C2C(c3ccccc3)C2(Cl)Cl)c1` (centres undefined): the inhibition was -4.86%. Consider `O=C(Nc1cc(S(=O)(=O)N2CCOCC2)ccc1N1CCOCC1)c1c(F)cccc1Cl`, for which the inhibition was 8.3%. For the compound `c1ccc(N2Cc3ccccc3-n3nncc3C2)nc1`, the inhibition was -2.36%.

As for `COc1ccc(CN(Cc2ccco2)S(=O)(=O)c2ccc(S(=O)(=O)N3CCCC3)cc2)cc1`, the inhibition is -4.58%. For `COc1ccccc1C1C(C#N)=C(N)Oc2c1c(-c1ccccc1)nn2-c1ccccc1` (centres undefined), the inhibition was 31% (active). As to `Nc1ccc(N=Nc2ccccc2Cl)c(N)n1`, the inhibition was 30% (active). Consider `CCCCC[C@@H]1C=C(C(=O)OCC)[C@H](c2ccccc2)N1S(=O)(=O)c1ccc(C)cc1`, for which the inhibition was 11%.

As for `CCOc1cc(S(=O)(=O)NC2CC(C)(C)NC(C)(C)C2)ccc1F`, the inhibition was 13.1%. With `CSc1ccccc1NC(=O)CN(C)CC(=O)Nc1cccc(Br)c1`, the inhibition was 0.92%. As for `COc1ccc(C(C)=O)cc1CSc1nc2nc(C)cc(C)n2n1`, the inhibition was -9.62%. `CCc1cc(C(=O)N(CC)CC(=O)Nc2c(F)cccc2F)sc1C`: the inhibition was 19.1%. The figure for `COc1ccc(CNS(=O)(=O)c2cc3c4c(c2)CCN4C(=O)CC3)cc1` is 9.3%; for `CCCc1ccc(C(O)c2ncc(-c3cccc(OC)c3)[nH]2)cc1` (centres undefined) it is 23.9%; for `CCOC(=O)c1c(C)[nH]c2c1-c1ccccc1C(=O)C2=O` it is 108% (active). With `Cc1nnc(NC(=O)Nc2ccc(Cl)c(Cl)c2)s1`, the inhibition was 43.4% (active). Consider `CCn1nnnc1SCC(=O)Nc1ccc(N(C)C)cc1`, for which the inhibition is 30.6% (active).

`CC(C)NC(=O)C1(C)CCCCN1Cc1cccc(C(F)(F)F)c1` (centres undefined): the inhibition was 0.49%. As for `O=C(CSc1nnc(COc2ccccc2)n1Cc1ccco1)c1ccc2ccccc2c1`, the inhibition is 7.39%. The result for `O=C1NC[C@@H](CCCCN2CCN(CCc3ccc(O)cc3)C(=O)C2=O)N(CC2CCCCC2)C1=O` reads -7.64%; that for `O=C(NCc1ccc(F)cc1)c1cc(C2CCCCN2C(=O)C2CCCCC2)on1` (centres undefined), 33.5% (active); that for `Cn1c(=NC(=O)c2cnccn2)sc2ccccc21`, 36.4% (active).

Regarding `Cc1ccc(CSc2nc(-c3ccccc3)c(C#N)c(=O)[nH]2)cc1`, the inhibition was 39.9% (active). The figure for `COc1ccc(CCn2c(O)c(C=NCCCn3ccnc3)c(=O)[nH]c2=O)cc1OC` is 2.55%; for `CCCCCCCCNS(=O)(=O)/C=C/c1cc(C)ccc1CNC(=O)OC(C)(C)C` it is 29.5%. As to `CN(C)c1ccc(N/C=C/C(=O)C(F)(F)F)cc1`, the inhibition is 65% (active).

For `COc1ccc(C(=O)/C=C/c2ccc(-c3ccccc3)cc2)cc1CSCC(=O)O`, the inhibition is 29.8% (active).

Consider `COc1cc(CCC(=O)OCC(=O)Nc2cccc(S(N)(=O)=O)c2)cc(OC)c1OC`, for which the inhibition is -0.39%. In the case of `CC(C)c1ccc(Nc2ncccc2C#N)cc1`, the inhibition was 7.01%. The result for `O=C(Cn1cc(C(F)(F)F)ccc1=O)Nc1ccc2c(c1)OCCO2` reads 8.6%. The result for `CC1=C(C(=O)N2CCOCC2)CC(CC(=O)NCC2CCCCC2)C(=O)N1Cc1ccc(F)cc1` (centres undefined) reads 14%. The result for `Cc1ccc(OCc2nnc(SC/C=C/c3ccccc3)n2Cc2ccco2)cc1` reads 31.9% (active); that for `Clc1ccc(CSc2nnc([C@@H]3CCCN3)o2)cc1`, 2.88%. As to `COc1ccc(C(C#N)N2N=C(C)CC2(C)C)cc1` (centres undefined), the inhibition was 4.09%. Consider `CCCS(=O)(=O)NC(=O)C1(C)CCCN(C(=O)c2cccs2)C1` (centres undefined), for which the inhibition is 4.76%. Regarding `COc1ccccc1N(CC(=O)Nc1ccc(C)cc1Cl)S(=O)(=O)c1cccs1`, the inhibition was 1.37%.

Take `Cc1cc(C)c2c(=O)[nH]c(SCC(=O)Nc3ccc(Br)cc3)nc2n1`: the inhibition is 36% (active). In the case of `CCc1nc2ccc(C(=O)Nc3ccc(OC)c(OC)c3)cn2c1N(C)C(=O)c1cccc(OC)c1`, the inhibition is 7.94%. In the case of `Cc1ccc(S(=O)(=O)NC(C(=O)N2CCOCCOCCOCCOCC2)c2ccccc2)cc1` (centres undefined), the inhibition was -5.21%.

For `Cc1ccc(C23CC4CC(CC(C(=O)NCC(=O)O)(C4)C2)C3)cc1`, the inhibition is 12.6%.

`Cc1cccc(N(C(=O)c2sc(C)nc2C)C(C(=O)NCC2CCCO2)c2ccccc2)c1` (centres undefined): the inhibition was -8.32%. The result for `O=C1Nc2cc(C(=O)N3CCN(c4ccc(F)cc4)CC3)ccc2NC1CSCc1cccc(F)c1` (centres undefined) reads 32.1% (active); that for `COCCCN(C(=S)Nc1c(C)cc(C)cc1C)C(C)c1ccncc1` (centres undefined), -6.09%. As to `CCNC(=O)N1CCCC(C(=O)c2ccc(-c3ccccc3)cc2)C1` (centres undefined), the inhibition is -6.51%. The figure for `CCOC(=O)N1CCN(Cc2nc3cc(NC(=O)CC)ccc3n2CC)CC1` is 10.5%; for `C=CCn1c(N)cc(=O)nc1SCC(=O)Nc1cccc2ccccc12` it is -1.46%. For the compound `CCCCNC(=O)C1CCC(=O)N1CCc1ccccc1` (centres undefined), the inhibition was 0.15%. Regarding `CC1(C)CN(CCc2ccccc2)C(=O)[C@H]1CC(=O)Nc1ccc(Br)cc1`, the inhibition was 21.8%. As for `O=C(CCS(=O)(=O)c1ccccc1)Nc1ccc(Cl)c(Cl)c1`, the inhibition is 13.1%. The figure for `C=CCC[C@H](CCCCC)OC(=O)/C=C/[C@H](O)[C@@H](O)C[C@@H](O)CC=C` is 18.2%; for `CCN(CC(=O)Nc1c(F)cccc1F)C(=O)c1ccc(-c2ccccc2)cc1` it is -7.05%; for `COc1ccc(F)cc1C(=O)C1CCCN(C(=O)CCc2ccccn2)C1` (centres undefined) it is 32.7% (active). Turning to `COc1cc2c(cc1OC)C(Cc1cc(OC)c(OC)cc1[N+](=O)[O-])=NCC2`, the inhibition is 40% (active).

`N#CC1=C(N)Oc2c(c(=O)oc3ccccc23)C1c1ccccc1OC(=O)c1cccs1` (centres undefined): the inhibition was 2.95%.

For `Cc1ccc2[nH]c(=O)c(CC=C(Cl)Cl)c(C)c2c1`, the inhibition is 3.16%. In the case of `O=C(COc1ccc(Cl)cc1)N1CCN(S(=O)(=O)c2ccc(Cl)cc2)CC1`, the inhibition was 9.84%. With `Cc1cccc(OP(=O)(Oc2cccc(C)c2)OC(c2ccccc2)C(F)(F)F)c1` (centres undefined), the inhibition is 2.83%. For `COC(=O)[C@]12C[C@H](CC(=O)NCc3ccc(C)o3)C(=O)N(CCC3=CCCCC3)C1=C[C@H](C(C)(C)C)O[C@@H]2C`, the inhibition is 29.6% (active).

Usually inhibition stands for the change of the read-out against control, counted positive when it falls.
